# Calls of active or inactive are those of the source.
# Assays:
# Albumin (Bos taurus) = Albumin (Bos taurus) (UniProt P02769); experiment: bovine serum albumin binders on microarray, profiling panel, artefact control for SMM control protein annotation, biochemical, small-molecule microarray, Alexa647 label, 635/667 nm fluorescence (AID 1118); conditions: BSA-A647 binding, fluorescence 635 nm, higher = more signal;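 note: score merges 667 nm emission intensity and signal-to-noise per printed compound spot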
# Chain of Albumin (Bos taurus) (P02769 whole entry, looked up): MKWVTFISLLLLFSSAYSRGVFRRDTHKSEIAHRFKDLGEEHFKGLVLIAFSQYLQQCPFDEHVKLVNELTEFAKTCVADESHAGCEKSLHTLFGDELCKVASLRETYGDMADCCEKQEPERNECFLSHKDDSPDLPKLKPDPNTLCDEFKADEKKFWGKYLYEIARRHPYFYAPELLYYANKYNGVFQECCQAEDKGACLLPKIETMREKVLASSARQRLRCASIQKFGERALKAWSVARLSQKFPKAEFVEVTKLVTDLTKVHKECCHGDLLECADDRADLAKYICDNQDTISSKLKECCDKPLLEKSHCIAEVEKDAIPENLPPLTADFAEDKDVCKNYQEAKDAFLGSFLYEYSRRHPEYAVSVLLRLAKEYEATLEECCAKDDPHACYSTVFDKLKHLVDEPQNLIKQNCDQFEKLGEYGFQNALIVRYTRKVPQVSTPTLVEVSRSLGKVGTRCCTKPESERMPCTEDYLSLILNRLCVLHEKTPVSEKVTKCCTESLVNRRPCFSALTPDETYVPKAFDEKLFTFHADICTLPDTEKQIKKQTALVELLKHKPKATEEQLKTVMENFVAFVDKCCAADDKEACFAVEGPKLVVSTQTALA
# [1] = small-molecule microarray binders of probe aXIP, primary screen, biochemical, NeuroSMM set, 635/667 nm fluorescence (AID 1119); conditions: higher = more signal, called active from +8 up or from −8 down;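 note: probe is the protein aXip251-270 applied at 1 µg/mL to compound-printed slides; binding of probe to printed compounds measured as 667 nm fluorescence plus signal to noise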
# [2] = small-molecule binders of probe aNOTCH3, primary screen, biochemical, small-molecule microarray, 635/667 nm fluorescence (AID 1120); conditions: higher = more signal;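 note: probe is a biotin-tagged antibody raised against NOTCH3 rather than NOTCH3 protein; score merges spot fluorescence near 667 nm with spot signal to noise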
# [3] = small-molecule binders of probe aNOTCH2, primary screen, biochemical, small-molecule microarray, 635/667 nm fluorescence (AID 1121); conditions: higher = more signal;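 note: score merges feature fluorescence read at 667 nm with its signal to noise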
# [4] = target: Carbonic anhydrase 2 (Homo sapiens) (UniProt P00918); experiment: CAII small-molecule binders, profiling panel, biochemical, small-molecule microarray, Alexa647-labelled CAII (AID 1122); conditions: CAII-A647 binding fluorescence, higher = more signal
# [5] = COS7 lysate on small-molecule microarray, probe aHis, 635 nm (AID 1123); conditions: COS7 cell lysate, fluorescence, higher = more signal;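 note: z-score combines 667nm fluorescence intensity with signal-to-noise per printed compound spot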
# [6] = compound binding in COS7 lysate, probe aLAP1, primary screen, cell lysate, small-molecule microarray (AID 1124); conditions: probe aLAP1, fluorescence, higher = more signal;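 note: lysate comes from COS7 cells expressing LAP1 and is applied at 0.3 µg/mL; score merges spot fluorescence near 667 nm with signal-to-noise over triplicate slides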
# Sam68 (KHDRBS1) = experiment: Sam68 small-molecule binders, primary screen, biochemical, small-molecule microarray, 635 nm fluorescence (AID 1125); conditions: small-molecule microarray binding, higher = more signal;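 note: score merges 667 nm channel intensity with signal to noise over triplicate slides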
# [7] = test system: Chordin-like protein 2 (CHRDL2); experiment: CHRDL2 small-molecule binders, primary screen, biochemical, small-molecule microarray, 635 nm fluorescence (AID 1126); conditions: small-molecule microarray binding, fluorescence 635 nm; higher = more signal;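 note: printed compound slides probed with Chrdl2 protein at 4 µg/mL for 1 h at 4 C; score merges 667 nm emission intensity with signal to noise over three replicate slides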
# [8] = target: Concanavalin-A (Canavalia ensiformis) (UniProt P02866); experiment: ConA small-molecule binders, primary screen, artefact control for SMM control protein annotation, biochemical, small-molecule microarray, Alexa647 label, 635 nm (AID 1127); conditions: ConA-A647 binding fluorescence, higher = more signal;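 note: z combines 667 nm emission intensity with signal-to-noise across three replicate slides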
# Chain of Concanavalin-A (Canavalia ensiformis) (P02866 whole entry, looked up): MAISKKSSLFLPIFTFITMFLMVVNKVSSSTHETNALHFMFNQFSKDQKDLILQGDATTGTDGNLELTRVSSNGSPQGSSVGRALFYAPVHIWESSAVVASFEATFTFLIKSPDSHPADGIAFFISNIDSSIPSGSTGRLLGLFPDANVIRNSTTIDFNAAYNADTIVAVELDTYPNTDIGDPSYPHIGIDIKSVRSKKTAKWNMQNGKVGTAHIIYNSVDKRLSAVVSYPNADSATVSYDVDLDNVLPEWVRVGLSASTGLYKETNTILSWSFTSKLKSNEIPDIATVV
SMILES,composite z-score (Albumin (Bos taurus)),composite Z-score [1],composite z-score [2],composite z-score [3],composite z-score [4],composite z-score [5],composite z-score [6],composite z-score (Sam68 (KHDRBS1)),composite z-score [7],composite z-score [8]
CC(C)C[C@@H]1NC(=O)[C@H]2C[C@@H](C(=O)NCCCCCNC(=O)CS)[C@@H](c3ccc(O)cc3)N2C1=O,-0.796,0.0136 (inactive),-0.171,-0.144,0.414,2.08,0.873,1.31,0.795,0.885
NCCCC[C@@H]1NC(=O)[C@H]2C[C@@H](C(=O)NCc3ccc(F)cc3)[C@@H](c3ccc(O)cc3)N2C1=O,-0.135,0.744 (inactive),0.125,-0.0531,0.738,2.18,0.313,1.19,0.521,1.13
CC(=O)c1ccc(C(O)C2C=CC3C(=O)NC(=O)C3N2Nc2ccc(Cl)cc2Cl)cc1 (stereo not given),0.843,0.0186 (inactive),-0.0151,-0.0097,0.759,2.15,-0.227,-0.0077,0.0823,-0.185
CC(C)=CCN(C(=O)C#Cc1ccccc1)[C@H](CO)c1ccccc1,-0.105,-0.0102 (inactive),0.0259,-0.0883,-0.0216,0.506,0.0602,0.798,0.902,0.101
C=C(CCCC)C(=O)CC[C@H](OC(C)=O)c1ccccc1OCCO,0.326,0.7 (inactive),0.156,-0.0242,0.113,0.0794,0.277,0.368,0.544,-0.0099
C=C(COC)/C(=C/C[C@H](OC(=O)c1ccncc1)c1cccc(OCCO)c1)c1cnc2ccccc2c1,0.671,1.56 (inactive),0.279,-0.0681,0.855,1.21,0.444,1.3,1.23,1.09
COC(=O)[C@H](Cc1ccc(O)cc1)N1CC2=CCCC=C[C@@H]2[C@H]1[C@H](O)Cc1ccccc1,0.293,-0.223 (inactive),-0.0319,-0.0772,0.669,0.16,-0.0126,-0.163,0.706,0.295
C=CCC(OC(C)=O)[C@@H]1[C@@H](N(Cc2ccc(-c3cccc(C(F)(F)F)c3)o2)C(=O)c2cccc3ccccc23)c2cc(OCCCO)ccc2N1C(=O)c1ccc2ccccc2n1 (stereo not given in full),-0.197,-0.116 (inactive),0.0248,-0.103,-0.162,0.385,-0.202,-0.258,0.328,-0.18
CO[C@H]1O[C@H](CO)[C@@H](OC(=O)Nc2ccc(C(F)(F)F)cc2)[C@H](OC(=O)Nc2ccccc2-c2ccccc2)[C@H]1OC(=O)Nc1ccccc1-c1ccccc1,-0.792,0.259 (inactive),0.144,-0.0406,0.693,2.22,-0.244,1.3,-0.0407,1.2
[N-]=[N+]=NCc1ccccc1[C@@H]1OC(c2ccc(OCCCO)cc2)=N[C@]1(Cc1ccccc1)C(=O)NCc1ccccc1,0.937,-0.04 (inactive),0.0774,-0.0349,0.782,2.99,0.388,0.826,-0.691,1.08
CN(C)CCCNC(=O)[C@@H]1c2ccccc2C(=O)N(C2Cc3ccccc3C2)[C@H]1c1ccc(CO)cc1,0.274,0.0516 (inactive),-0.45,0.197,0.505,0.132,0.682,1.3,-0.0701,0.491
COCCOC(=O)N1C(=O)[C@@]2(c3cc(C#CC4(O)CCCCCC4)ccc31)[C@H](c1ccccc1OCCO)N1[C@H](c3ccccc3)[C@H](c3ccccc3)OC(=O)[C@H]1[C@@H]2C(=O)N1CCCCCCC1,0.187,0.961 (inactive),1.07,0.513,0.497,2.16,0.364,1.29,0.905,0.992
CCCCC(O)C1C=CC2C(=O)N(C)C(=O)C2N1Nc1ccccc1 (stereo not given),0.555,0.267 (inactive),0.138,-0.0708,0.72,2.06,0.182,1.29,-0.107,0.31
C=C(CCCC)/C(=C/C[C@H](OC(C)=O)c1cccc(OCCO)c1)c1cc(C(=O)OC)ccc1OC,0.387,-0.822 (inactive),-0.21,-0.132,0.355,-0.148,0.147,0.302,-0.149,-0.795
COCCn1c(C(=O)N2CCCC2)cc2c1C[C@H]1CN(C(=O)c3ccccc3)[C@@](Cc3ccccc3)(C(=O)OC)[C@@H]21,1.03,0.239 (inactive),0.676,0.6,0.676,3.14,0.403,1.29,-0.133,1.11
CCOC(=O)C1=CC[C@@H](c2ccc(F)cc2)N(S(=O)(=O)c2ccc(C)cc2)[C@H]1c1ccc([N+](=O)[O-])cc1,0.854,0.348 (inactive),0.137,-0.14,0.223,2,-0.0775,1.2,-0.493,1.09
CCC(CC)C(O)C1C=CC2C(=O)N(C)C(=O)C2N1N1CCCCC1 (stereo not given),0.999,-0.175 (inactive),0.499,0.0477,0.755,2.5,0.502,1.31,0.0277,1.13

SMILES,composite z-score (Albumin (Bos taurus)),composite Z-score [1],composite z-score [2],composite z-score [3],composite z-score [4],composite z-score [5],composite z-score [6],composite z-score (Sam68 (KHDRBS1)),composite z-score [7],composite z-score [8]
O=C1c2ccccc2[C@](Cc2ccccc2I)(C(=O)O)[C@H](c2ccc(CO)cc2)N1Cc1ccccc1,0.48,0.929 (inactive),-0.123,-0.112,0.729,1.25,1.05,1.25,-0.813,1.02
CCCCCCCCCCC(O)C1C=CC2C(=O)N(C)C(=O)C2N1N1CCCCC1 (stereo not given),-0.377,-0.0231 (inactive),-0.256,-0.135,-0.284,0.879,0.582,-0.555,-2.31,-1.13
N#Cc1ccc(C(O)C2C=CC3C(=O)NC(=O)C3N2Nc2ccccn2)cc1 (stereo not given),0.95,-0.483 (inactive),0.0297,-0.0907,0.854,0.767,0.711,-0.106,0.31,0.468
CC=CC(O)C1C=CC2C(=O)N(C)C(=O)C2N1NC(=O)OC(C)(C)C (stereo not given),1.03,0.397 (inactive),0.0687,-0.173,0.774,0.439,0.826,-0.0008,0.204,0.0815
NC(=O)NCC#Cc1ccc2c(c1)[C@]1(C(=O)N2)[C@H](C(=O)Nc2nc3ccccc3s2)[C@H]2C(=O)O[C@H](c3ccccc3)[C@H](c3ccccc3)N2[C@@H]1c1ccc(OCCO)cc1,0.0054,0.367 (inactive),-0.0956,-0.238,0.136,0.408,0.109,-0.137,-0.258,0.318
[N-]=[N+]=NCc1ccccc1C[C@]1(C(=O)N2CCCCC2)N=C(c2ccc(OCCCO)cc2)O[C@H]1c1ccccc1,-0.0604,0.397 (inactive),0.23,-0.0323,0.564,1.22,-0.0174,0.979,-1.02,0.717
COCC1=C([C@H](O)CCc2ccccc2)[C@H](CO)n2c(=O)n(-c3ccccc3)c(=O)n2C1,-0.442,0.0423 (inactive),-0.0014,-0.212,-0.447,-0.303,-0.469,-0.73,0.319,0.134
C[N+](C)(C)CCCCCCNC(=O)[C@@H]1C[C@@H]2C(=O)N[C@@H](Cc3ccccc3)C(=O)N2[C@@H]1c1ccc(O)cc1,0.454,0.609 (inactive),0.325,-0.126,0.524,0.955,0.385,1.29,1.39,1.12
C=CCC(OC(C)=O)[C@@H]1[C@@H](N(Cc2cc3ccccc3o2)C(=O)Cc2ccc(OC)cc2)c2cc(OCCCO)ccc2N1C(=O)Cc1ccc2ccccc2c1 (stereo not given in full),0.402,-0.374 (inactive),-0.0391,-0.0424,-0.061,0.491,-0.185,-0.235,-0.563,0.3
COCCOC(=O)N1C(=O)[C@@]2(c3cc(C#CC4(O)CCCCCC4)ccc31)[C@H](C(=O)N1CCc3cc(OC)c(OC)cc3C1)[C@H]1C(=O)O[C@H](c3ccccc3)[C@H](c3ccccc3)N1[C@@H]2c1ccc(O)cc1,0.609,0.413 (inactive),0.163,0.0012,0.638,1.58,0.773,1.29,0.34,1.16
O=C1OCCC=C[C@H]2OC34C=CCN(CCN5CCOCC5)C(=O)[C@H]3N(CCCO)C(=O)[C@@H]4C12 (stereo not given in full),-0.444,1.11 (inactive),-0.155,-0.171,0.0003,1.2,-0.0411,-0.119,-0.794,-0.112
COc1ccc(CCNC(=O)[C@@]2(C)c3ccccc3C(=O)N(Cc3cc(C(F)(F)F)cc(C(F)(F)F)c3)[C@H]2c2ccc(CO)cc2)cc1,0.0386,0.793 (inactive),-0.179,-0.161,0.643,2.41,0.558,1.13,0.394,0.308
COC(=O)[C@@]1(Cc2ccc(F)cc2)[C@H]2c3cc(C(=O)N4CCCC4)n(CCO)c3C[C@H]2CN1C(=O)c1ccccc1,0.503,-0.196 (inactive),0.329,0.227,0.753,3.45,0.393,-2.03,-1.04,-0.242
COc1ccc(NN2C(C(O)c3cc(C(F)(F)F)cc(C(F)(F)F)c3)C=CC3C(=O)N(C4CCCCC4)C(=O)C32)cc1 (stereo not given),0.771,-0.0097 (inactive),1.02,0.659,0.589,1.5,0.219,1.07,0.0186,1.04
COc1ccc([Si](C)(C)[C@H]2[C@H](CC(=O)N3Cc4ccccc4C[C@H]3CO)O[C@@]3(C(=O)N(Cc4cccc(N5C(=O)c6cccc7cccc5c67)c4)c4ccccc43)[C@@H]2C)cc1,-0.0311,0.285 (inactive),-0.332,-0.114,0.295,1.32,0.271,1.15,1.33,0.872
CN(C)CCCCNC(=O)[C@H]1C[C@H]2C(=O)N[C@@H](Cc3ccccc3)C(=O)N2[C@H]1c1cccc(OCCO)c1,-0.598,-0.162 (inactive),-0.199,-0.117,0.627,-0.185,-0.507,-1.16,0.739,0.696

# Source: PubChem BioAssay
